Experimental data published in the supplement of paper PMC12350171.
Counter-ions that a name gives are not always drawn.

Experiments:
Conditions in all cases: 20 µM
[1] = tested on: Salmonella enterica typhimurium; experiment: growth AUC normalised to DMSO control (fraction of control); higher = less growth inhibition, active = hit call of the paper
In short: (§1)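 After two anaerobic passages, pathogens were added at a starting OD578 of 0.01 to pre-reduced mGAM plates holding compound at 20 μM with 1% DMSO; hemin and NAD were supplemented for Haemophilus parainfluenzae. Sealed with breathable membranes, plates were read at OD578 hourly for 24 h, in three biological replicates. The trapezoidal rule, applied up to the exponential-to-stationary transition, gave the growth-curve AUC, which was normalised to DMSO controls on the same plate.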

[2] = tested on: Shigella flexneri; experiment: as above
In short: as §1

[3] = tested on: Vibrio cholerae; experiment: as above
In short: as §1

[4] = tested on: Yersinia pseudotuberculosis; experiment: as above
In short: as §1

[5] = tested on: P. vulgatus RND KO; experiment: growth AUC normalised to DMSO control (median) (fraction of control); higher = less growth inhibition, active = hit call of the paper
In short: (§2)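 After two overnight anaerobic passages, strains were inoculated at OD578 0.01 into mGAM in 96-well plates containing approved-drug library compounds at 20 μM and 1% DMSO. Growth was followed by reading OD578 hourly for 24 h within an anaerobic incubator. Area under the curve, taken by the trapezoidal rule up to the start of stationary phase, was normalised to same-plate vehicle wells, and the median of three biological replicates is listed.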

[6] = tested on: P. vulgatus WT; experiment: as above
In short: as §2

[7] = tested on: S. enterica typhimurium WT; experiment: as above
In short: as §2

[8] = tested on: S. enterica typhimurium tolC KO; experiment: as above
In short: as §2

Measured: growth AUC normalised to DMSO control
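For growth AUC normalised to DMSO control (median) in this document: active when median AUC fell below 0.1.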

CC(CN(C)C)CN1c2ccccc2Sc2ccccc21 (stereo not given) [Trimeprazine tartrate]
inactive: [1] 0.988 | [2] 0.952 | [3] 0.895 | [4] 0.999 | [5] 0.799 | [6] 0.792 | [7] 1 | [8] 0.972

CC(=O)OCC(=O)[C@@]12N=C(C)O[C@@H]1C[C@H]1[C@@H]3CCC4=CC(=O)C=C[C@]4(C)[C@H]3[C@@H](O)C[C@@]12C [Deflazacort]
inactive: [1] 0.977 | [2] 0.992 | [3] 1 | [4] 0.999 | [5] 0.999 | [6] 1.01 | [7] 0.994 | [8] 0.987

OCCN1CCN(CCCN2c3ccccc3Sc3ccc(Cl)cc32)CC1 [Perphenazine]
inactive: [1] 0.99 | [2] 0.975 | [3] 0.91 | [4] 1.01 | [5] 1.01 | [6] 0.989 | [7] 1 | [8] 0.929

O=C(CCCCCCC(=O)Nc1ccccc1)NO [Vorinostat]
inactive: [1] 0.994 | [2] 1.03 | [3] 0.996 | [4] 1.03 | [5] 1.01 | [6] 1.06 | [7] 0.997 | [8] 1

CC(NCCC(c1ccccc1)c1ccccc1)c1ccccc1 (stereo not given) [Fendiline hydrochloride]
inactive: [1] 1.01 | [2] 1.02 | [3] 0.86 | [4] 0.996 | [5] 0.978 | [6] 0.977 | [7] 1 | [8] 0.95

COc1nc(C)nc(Cl)c1NC1=NCCN1 [Moxonidine]
inactive: [1] 1.01 | [2] 1.03 | [3] 1.04 | [4] 1.02 | [5] 0.994 | [6] 0.995 | [7] 1 | [8] 0.999

C[C@]12CCC(=O)C=C1CC[C@@H]1[C@@H]2[C@@H](O)C[C@@]2(C)[C@H]1CC[C@]2(O)C(=O)CO [Hydrocortisone]
inactive: [1] 0.983 | [2] 0.969 | [3] 0.97 | [4] 1.01 | [5] 0.98 | [6] 0.994 | [7] 0.999 | [8] 0.996

CC1CCc2cc(F)cc3c(=O)c(C(=O)O)cn1c23 (stereo not given) [Flumequine]
inactive: [5] 0.801 | [6] 0.647
active: [1] 0.00993 | [2] 0.0348 | [3] 0.0549 | [4] 0.0304 | [7] 0.0214 | [8] 0.00721

N=C(N)NC(=O)Cc1c(Cl)cccc1Cl [Guanfacine hydrochloride]
inactive: [1] 0.983 | [2] 0.971 | [3] 1.02 | [4] 0.988 | [5] 1.02 | [6] 1.04 | [7] 0.989 | [8] 0.966

CN1CCCN=C1/C=C/c1cccs1 [Pyrantel tartrate]
inactive: [1] 0.999 | [2] 0.995 | [3] 1.01 | [4] 1.01 | [5] 1.01 | [6] 0.982 | [7] 1.01 | [8] 1

CC(C)(S)C(N)C(=O)O (racemic) [D,L-Penicillamine]
inactive: [1] 0.993 | [2] 0.991 | [3] 0.996 | [4] 0.992 | [5] 1.01 | [6] 1.01 | [7] 1.01 | [8] 1

CN(C)CCCSC(=N)N [Dimaprit dihydrochloride]
inactive: [1] 0.991 | [2] 1 | [3] 0.986 | [4] 1 | [5] 0.99 | [6] 0.999 | [7] 1 | [8] 1.01

Nc1nnc(-c2cccc(Cl)c2Cl)c(N)n1 [Lamotrigine]
inactive: [1] 0.963 | [2] 0.933 | [3] 1.03 | [4] 1.01 | [5] 0.95 | [6] 0.986 | [7] 0.957 | [8] 0.962

C#C[C@]1(O)CC[C@H]2[C@@H]3[C@H](C)CC4=C(CCC(=O)C4)[C@H]3CC[C@@]21C [Tibolone]
inactive: [1] 0.999 | [2] 0.971 | [3] 0.974 | [4] 1 | [5] 0.963 | [6] 0.994 | [7] 1 | [8] 0.986

CCN1C(=O)NC(c2ccccc2)C1=O (stereo not given) [Ethotoin]
inactive: [1] 0.995 | [2] 0.99 | [3] 0.996 | [4] 0.992 | [5] 1 | [6] 0.993 | [7] 0.987 | [8] 1

CCc1c2c(nc3ccc(OC(=O)N4CCC(N5CCCCC5)CC4)cc13)-c1cc3c(c(=O)n1C2)COC(=O)[C@]3(O)CC [Irinotecan hydrochloride trihydrate]
inactive: [1] 0.999 | [2] 1.01 | [3] 1.01 | [4] 0.998 | [5] 1 | [6] 1.1 | [7] 1 | [8] 0.986

CN1CCCC(n2nc(Cc3ccc(Cl)cc3)c3ccccc3c2=O)CC1 (stereo not given) [Azelastine hydrochloride]
inactive: [1] 1.01 | [2] 0.989 | [3] 0.932 | [4] 0.969 | [5] 1.01 | [6] 1 | [7] 1 | [8] 0.935

CC(=O)O[C@H]1C[C@@H]2CC[C@@H]3[C@H](CC[C@@]4(C)[C@H]3C[C@H]([N+]3(C)CCCCC3)[C@@H]4OC(C)=O)[C@@]2(C)C[C@@H]1N1CCCCC1 [Vecuronium bromide]
inactive: [1] 1.01 | [2] 0.979 | [3] 1.01 | [4] 1.02 | [5] 0.955 | [6] 0.998 | [7] 1 | [8] 1

Clc1ccc(Nc2nnc(Cc3ccncc3)c3ccccc23)cc1 [Vatalanib]
inactive: [1] 1.01 | [2] 1.05 | [3] 1.01 | [4] 1.02 | [5] 0.98 | [6] 0.992 | [7] 1.01 | [8] 0.966

OC(CCN1CCCCC1)(c1ccccc1)C1CC2C=CC1C2 (stereo not given) [Biperiden hydrochloride]
inactive: [1] 0.987 | [2] 0.967 | [3] 0.934 | [4] 1 | [5] 0.994 | [6] 1.01 | [7] 1.01 | [8] 0.946

CC(N)(Cc1ccc(O)c(O)c1)C(=O)O (stereo not given) [(L) Methyldopa]
inactive: [1] 1.01 | [2] 1.01 | [3] 1.01 | [4] 0.973 | [5] 1.03 | [6] 1.05 | [7] 1.01 | [8] 1.01

CCN(CC)CCOC(=O)C(Cc1cccc2ccccc12)CC1CCCO1 (stereo not given) [Nafronyl oxalate]
inactive: [1] 0.985 | [2] 0.977 | [3] 0.943 | [4] 0.992 | [5] 0.993 | [6] 0.989 | [7] 0.994 | [8] 0.959

C=CC(N)CCC(=O)O (stereo not given) [Vigabatrin hydrochloride]
inactive: [1] 1.02 | [2] 1.02 | [3] 1.01 | [4] 0.997 | [5] 1.01 | [6] 1.06 | [7] 1.03 | [8] 0.992

C[N+]1(CCCCC[N+]2(C)CCCC2)CCCC1 [Pentolinium bitartrate]
inactive: [1] 0.991 | [2] 1 | [3] 0.874 | [4] 0.994 | [5] 1 | [6] 0.978 | [7] 0.989 | [8] 0.996

CN1CCC(=C2c3ccccc3C=Cc3ccccc32)CC1 [Cyproheptadine hydrochloride]
inactive: [1] 0.998 | [2] 1 | [3] 0.91 | [4] 1 | [5] 0.97 | [6] 0.976 | [7] 1.01 | [8] 0.969

O=C1NCN(c2ccccc2)C12CCN(CCCC(c1ccc(F)cc1)c1ccc(F)cc1)CC2 [Fluspirilene]
inactive: [1] 1.04 | [2] 1.01 | [3] 1.04 | [4] 1.01 | [5] 1 | [6] 1.01 | [7] 1.02 | [8] 0.988

N=C(N)NS(=O)(=O)c1ccc(N)cc1 [Sulfaguanidine]
inactive: [1] 1.01 | [2] 0.98 | [3] 1.04 | [4] 1.04 | [5] 1.06 | [6] 1.05 | [7] 0.999 | [8] 1

CC(C(O)c1ccc(O)cc1)N1CCC(Cc2ccccc2)CC1 (stereo not given) [Ifenprodil tartrate]
inactive: [1] 1 | [2] 1.05 | [3] 1.03 | [4] 1 | [5] 1.03 | [6] 1.02 | [7] 1.01 | [8] 1

c1ccc([C@H]2CN3CCSC3=N2)cc1 [Levamisole hydrochloride]
inactive: [1] 0.99 | [2] 0.967 | [3] 0.981 | [4] 1 | [5] 1.03 | [6] 1.01 | [7] 1 | [8] 1

Cc1nnc(SCC2=C(C(=O)O)N3C(=O)[C@@H](NC(=O)Cn4cnnn4)[C@H]3SC2)s1 [Cefazolin sodium salt]
active: [1] 0.00502 | [2] 0.0191 | [3] 0.126 | [4] 0.0805 | [5] 0.0126 | [6] 0.0107 | [7] 0.00709 | [8] 0.00476
